Reference: PubChem BioAssay AID720597 (Broad Institute, 2013)
Results with a measured potency or affinity are listed apart. Values without a mark were called inactive.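 Rule for the calls: active = fitted half-maximal dose no more than twice the top valid tested dose, for compounds that lower signal; inconclusive = fit invalid, or curve flat with activity between -70 and -30; inactive = potency past limit, curve flat within ±30, or signal increasing.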

molecular target: NAD-dependent protein deacylase sirtuin-5, mitochondrial (Homo sapiens) (UniProt Q9NXA8); experiment: blockers of sirtuin-5 peptide desuccinylation – biochemical, fluorescence imaging, cherry-pick, set 6, dose response (AID 720597); conditions: Purified SirT5, succinyl-peptide-AMC/trypsin fluorescence; series mostly up to 15 µM; activity change, negative = inhibition: at the top concentration;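 note: lower AMC signal can also come from blocking the trypsin step; 0% = median of neutral control wells and -100% = median of positive control wells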
Sequence (Q9NXA8 whole entry, looked up): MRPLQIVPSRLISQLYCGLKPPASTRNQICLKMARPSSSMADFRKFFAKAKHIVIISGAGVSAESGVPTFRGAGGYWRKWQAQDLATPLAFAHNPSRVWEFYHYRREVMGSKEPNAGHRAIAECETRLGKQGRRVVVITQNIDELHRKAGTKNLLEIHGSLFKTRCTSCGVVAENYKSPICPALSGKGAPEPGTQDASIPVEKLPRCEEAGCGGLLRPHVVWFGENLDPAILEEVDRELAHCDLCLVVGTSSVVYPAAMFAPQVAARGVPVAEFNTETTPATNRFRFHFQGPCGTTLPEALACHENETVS

Row | Structure (SMILES) | activity change, negative = inhibition
1 | CCN(C[C@@H]1[C@@H](c2ccccc2)[C@H](CO)N1C(=O)C1CC1)C(=O)NC1CCCC1 | 38.9%
2 | O=C1CN(S(=O)(=O)c2ccccc2)C[C@@H]2[C@H](c3ccc(C#Cc4ccccc4)cc3)[C@H](CO)N12 | 3.33%
3 | COc1ccc(NC(=O)N(C)C[C@@H]2Oc3ccc(NS(=O)(=O)c4ccc(F)cc4)cc3C(=O)N([C@H](C)CO)C[C@@H]2C)cc1 | 15%
4 | C[C@@H]1CN([C@H](C)CO)C(=O)c2cc(NS(=O)(=O)c3ccc(F)cc3)ccc2O[C@@H](C)CCCCO[C@@H]1CN(C)S(=O)(=O)c1ccc(Cl)cc1 | 2.61%
5 | CCCC(=O)Nc1ccc2c(c1)OC[C@@H](C)N(Cc1ccccc1)C[C@H](C)[C@@H](OC)CN(C)C2=O | -11.1%
6 | COc1cccc(S(=O)(=O)N(C)C[C@@H]2Oc3ncc(-c4cccc(C(F)(F)F)c4)cc3C(=O)N([C@H](C)CO)C[C@@H]2C)c1 | -26.8%
7 | O=C(NCC1CCCCC1)[C@H]1[C@H](CO)[C@H]2Cn3c(cccc3=O)[C@@H]1N2CCc1ccccc1 | -24.3%
8 | COc1ccccc1-c1ccc2c(c1)O[C@H](CN(C)S(=O)(=O)c1ccc(F)cc1)[C@H](C)CN([C@H](C)CO)S2(=O)=O | -19.5%
9 | C[C@H]1CN([C@@H](C)CO)S(=O)(=O)c2ccc(/C=C/c3ccccc3)cc2O[C@@H]1CN(C)C(=O)NC1CCCCC1 | 15.3%
10 | CN(C)C(=O)c1cccc(-c2ccc([C@H]3[C@@H](CO)N4CCCCN(S(C)(=O)=O)C[C@@H]34)cc2)c1 | 9.06%
11 | CC(C)CC#Cc1ccc2c(c1)O[C@H](CN(C)S(=O)(=O)c1cccc(F)c1)[C@H](C)CN([C@H](C)CO)S2(=O)=O | -21.9%
12 | C[C@@H]1CCCCO[C@H](CN(C)C(=O)Nc2ccc(C(F)(F)F)cc2)[C@@H](C)CN([C@H](C)CO)C(=O)c2cc(NS(=O)(=O)c3ccc(Cl)cc3)ccc2O1 | 2.91%
13 | COc1ccc(S(=O)(=O)N(C)C[C@@H]2OCCCC[C@H](C)Oc3ccc(NS(=O)(=O)c4ccc(C)cc4)cc3C(=O)N([C@@H](C)CO)C[C@@H]2C)cc1 | -30.9%
14 | COc1cccc(NC(=O)N(C)C[C@@H]2OCc3cn(nn3)CCCC(=O)N([C@H](C)CO)C[C@H]2C)c1 | -2.5%
15 | O=C(N[C@@H]1CC[C@H](CCNS(=O)(=O)c2ccccc2)O[C@H]1CO)c1cnccn1 | 7.21%
16 | COc1ccc(S(=O)(=O)Nc2ccc3c(c2)C(=O)N([C@H](C)CO)C[C@@H](C)[C@H](CN(C)S(=O)(=O)c2ccccc2)OCCCC[C@H](C)O3)cc1 | -24.8%
17 | Cc1noc(C)c1NC(=O)N(C)C[C@H]1OCCCC[C@@H](C)Oc2ccc(NS(=O)(=O)c3c(C)noc3C)cc2C(=O)N([C@H](C)CO)C[C@@H]1C | 0.04% [at 16 µM]
